# Reference: PubChem BioAssay
# A number with no mark means an inactive call. Calls of active or inactive are those of the source. Rule as the data show it, unless noted: active = inhibition above about 44%; inactive = the rest.
# System: not listed separately
# Experiment: StAR promoter reporter inhibitors, counter-screen for LRH-1 inverse agonist project, cell-based, luminescence, high throughput (AID 651611; in the data active = inhibition above about 28%)
# Details: StAR promoter luciferase reporter counterscreen, at 3.6 µM, hits give high values
row,SMILES,inhibition
1,Cc1nnsc1C(=O)NC1CCCc2c1cnn2-c1ccc(C(C)(C)C)cc1 (configuration not stated),29.2% (active)
2,COc1ccc(NS(=O)(=O)c2ccc3c(c2)OCCO3)cc1OC,10.4%
3,CC(C)(C)C(=O)/C(=C/c1cccc([N+](=O)[O-])c1)n1cncn1,87.2% (active)
4,O=C(Nc1ccc(Br)cn1)C1CCN(S(=O)(=O)c2cccs2)CC1,13.5%
5,COc1ccc(/C=C/C(=O)O)cc1O,1.72%
6,N#Cc1cccc(C=C(C(=O)c2ccccc2)c2ccccc2)c1,18.6%
7,COc1ccc(NC(=O)/C(Cl)=C(/Cl)S(=O)Cc2ccccc2)cn1 (configuration not stated),56.1% (active)
8,CC(C)(C)C(=O)/C(=C\c1cccc([N+](=O)[O-])c1)n1cncn1,84.9% (active)
9,CCN(Cc1ccc(OC)c(F)c1)C(=O)CCl,31.7% (active)
10,O=C(N/N=C/c1ccc([N+](=O)[O-])s1)c1cccnc1,13.9%
11,CCc1cc(-c2nnn(CCC3COCCO3)c2CC)ccc1-c1cn(Cc2ccc3ccccc3c2)nn1 (configuration not stated),0.97%
12,C=CC(=O)N1C/C(=C/c2ccc(Cl)cc2)C(=O)/C(=C\c2ccc(Cl)cc2)C1,17.8%

# Target: Nuclear receptor subfamily 5 group A member 2 (Homo sapiens) (UniProt O00482)
# Sequence (O00482 whole entry, looked up): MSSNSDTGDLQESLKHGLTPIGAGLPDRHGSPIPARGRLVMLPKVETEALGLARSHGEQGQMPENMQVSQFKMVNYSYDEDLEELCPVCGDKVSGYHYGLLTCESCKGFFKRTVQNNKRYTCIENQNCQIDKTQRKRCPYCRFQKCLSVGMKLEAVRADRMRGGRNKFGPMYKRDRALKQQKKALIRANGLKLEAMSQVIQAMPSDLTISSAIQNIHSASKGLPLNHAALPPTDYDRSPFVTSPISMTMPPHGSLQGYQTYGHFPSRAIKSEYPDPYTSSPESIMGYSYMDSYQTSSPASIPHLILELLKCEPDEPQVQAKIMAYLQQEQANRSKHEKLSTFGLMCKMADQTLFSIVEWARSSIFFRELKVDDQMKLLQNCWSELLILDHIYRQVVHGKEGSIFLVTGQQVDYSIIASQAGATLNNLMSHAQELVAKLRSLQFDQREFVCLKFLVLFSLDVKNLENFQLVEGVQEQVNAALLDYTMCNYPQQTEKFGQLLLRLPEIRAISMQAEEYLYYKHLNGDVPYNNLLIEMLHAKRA
# Experiment: NR5A2 activity suppression in reporter cells – cell-based, luminescence, confirmation (AID 651613; in the data active = inhibition above about 42%;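 also: HEK293T cells co-transfected with LRH-1 and StAR promoter luciferase reporter; 0% = vehicle wells and 100% = parental cells lacking receptor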)
# Details: cell-based LRH-1 luciferase reporter, inverse agonism; at 3.6 µM; hits give high values
row,SMILES,inhibition
1,O=C(N/N=C/c1ccc([N+](=O)[O-])o1)c1ccc(O)cc1,78.3% (active)
2,Cc1nnsc1C(=O)NC1CCCc2c1cnn2-c1ccc(C(C)(C)C)cc1 (configuration not stated),50.7% (active)
3,CN(C)c1ccc2nc3ccc(=[N+](C)C)cc-3sc2c1,59.9% (active)
4,COc1ccc(NS(=O)(=O)c2ccc3c(c2)OCCO3)cc1OC,69.7% (active)
5,COc1ccc(-c2nc3c([nH]2)c(=O)n(C)c(=O)n3C)c(OC)c1,24.5%
6,CN(C)C(=O)c1cccc(COc2ccc(N3C(N)=NC(N)=NC3(C)C)cc2Cl)c1,42.1% (active)
7,O=C(Nc1ccc(Br)cn1)C1CCN(S(=O)(=O)c2cccs2)CC1,48.4% (active)
8,CNC(=O)c1cc(Oc2ccc(NC(=O)Nc3ccc(Cl)c(C(F)(F)F)c3)cc2)ccn1,63.7% (active)
9,COC(=O)c1ccc(OCC2c3cc(OC)c(OC)cc3CCN2C(=O)c2ccco2)cc1 (configuration not stated),52.8% (active)
10,N#Cc1cccc(C=C(C(=O)c2ccccc2)c2ccccc2)c1,28.9%
11,COc1ccc(NC(=O)/C(Cl)=C(/Cl)S(=O)Cc2ccccc2)cn1 (configuration not stated),87.8% (active)
12,CC(=O)Nc1ccc(NC(=O)CSc2nnc(-c3ccco3)n2Cc2ccco2)cc1,58.2% (active)
13,CCN(Cc1ccc(OC)c(F)c1)C(=O)CCl,78.7% (active)
14,CCc1cc(-c2nnn(CCC3COCCO3)c2CC)ccc1-c1cn(Cc2ccc3ccccc3c2)nn1 (configuration not stated),34.7%
15,CC(N)C(=O)NC(CO)C(O)C(N)C=O (configuration not stated),56.3% (active)
16,Cn1cc(C(=O)c2ccc(Cl)cc2)cc1-c1nc2ccccc2n1C,51.9% (active)
17,C=CC(=O)N1C/C(=C/c2ccc(Cl)cc2)C(=O)/C(=C\c2ccc(Cl)cc2)C1,84.7% (active)

# Target: Steroidogenic factor 1 (Homo sapiens) (UniProt Q13285)
# Sequence (Q13285 whole entry, looked up): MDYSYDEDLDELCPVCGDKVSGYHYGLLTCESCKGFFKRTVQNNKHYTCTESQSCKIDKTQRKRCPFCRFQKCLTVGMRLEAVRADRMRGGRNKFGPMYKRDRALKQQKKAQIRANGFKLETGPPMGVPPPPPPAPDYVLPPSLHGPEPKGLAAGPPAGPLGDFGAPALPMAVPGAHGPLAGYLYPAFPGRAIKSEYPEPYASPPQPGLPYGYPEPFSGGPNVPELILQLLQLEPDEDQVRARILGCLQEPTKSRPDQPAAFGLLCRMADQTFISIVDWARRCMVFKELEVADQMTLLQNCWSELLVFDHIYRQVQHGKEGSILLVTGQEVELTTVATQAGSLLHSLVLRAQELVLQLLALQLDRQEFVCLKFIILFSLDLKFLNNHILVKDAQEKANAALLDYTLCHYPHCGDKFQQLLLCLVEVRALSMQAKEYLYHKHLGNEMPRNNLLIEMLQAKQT
# Experiment: inverse agonism at SF1 nuclear receptor – cell-based, luminescence, high throughput, counter-screen for LRH-1 inverse agonist project (AID 651614);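 also: cells cotransfected with StAR promoter reporter and SF1 expression vector; 0% = vehicle on cells with receptor and 100% = vehicle on cells lacking receptor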
# Details: cell-based SF1 luciferase reporter, at 3.6 µM, hits give high values
row,SMILES,inhibition
1,O=C(N/N=C/c1ccc([N+](=O)[O-])o1)c1ccc(O)cc1,69% (active)
2,Cc1nnsc1C(=O)NC1CCCc2c1cnn2-c1ccc(C(C)(C)C)cc1 (configuration not stated),63.2% (active)
3,CN(C)c1ccc2nc3ccc(=[N+](C)C)cc-3sc2c1,66.7% (active)
4,COc1ccc(NS(=O)(=O)c2ccc3c(c2)OCCO3)cc1OC,67.5% (active)
5,COc1ccc(-c2nc3c([nH]2)c(=O)n(C)c(=O)n3C)c(OC)c1,12.7%
6,CN(C)C(=O)c1cccc(COc2ccc(N3C(N)=NC(N)=NC3(C)C)cc2Cl)c1,39.9%
7,O=C(Nc1ccc(Br)cn1)C1CCN(S(=O)(=O)c2cccs2)CC1,50.2% (active)
8,CNC(=O)c1cc(Oc2ccc(NC(=O)Nc3ccc(Cl)c(C(F)(F)F)c3)cc2)ccn1,69% (active)
9,COC(=O)c1ccc(OCC2c3cc(OC)c(OC)cc3CCN2C(=O)c2ccco2)cc1 (configuration not stated),53% (active)
10,N#Cc1cccc(C=C(C(=O)c2ccccc2)c2ccccc2)c1,36.9%
11,COc1ccc(NC(=O)/C(Cl)=C(/Cl)S(=O)Cc2ccccc2)cn1 (configuration not stated),78.2% (active)
12,COc1cccc(N2CCN(CC(=O)Nc3ccc(-n4cnnn4)cc3)CC2)c1,48.9% (active)
13,CC(=O)Nc1ccc(NC(=O)CSc2nnc(-c3ccco3)n2Cc2ccco2)cc1,59.9% (active)
14,CCN(Cc1ccc(OC)c(F)c1)C(=O)CCl,73.3% (active)
15,CCc1cc(-c2nnn(CCC3COCCO3)c2CC)ccc1-c1cn(Cc2ccc3ccccc3c2)nn1 (configuration not stated),42.3%
16,CC(N)C(=O)NC(CO)C(O)C(N)C=O (configuration not stated),55.5% (active)
17,Cn1cc(C(=O)c2ccc(Cl)cc2)cc1-c1nc2ccccc2n1C,49.8% (active)
18,C=CC(=O)N1C/C(=C/c2ccc(Cl)cc2)C(=O)/C(=C\c2ccc(Cl)cc2)C1,87.8% (active)
